# Laboratory results: the antibiotic and cytotoxicity screens of Wong et al. (2023)
# Among all 39,000 compounds or so, about 1,500 (3.8%) were called active. What follows is part of a selection rich in actives, with near analogues and random picks from the rest.
# System: HSkMC (human skeletal muscle cells)
# Test: cytotoxicity call (relative viability < 0.9)
# Settings: 10 µM
row,Compound,cytotoxicity call
1,C[C@H]1CN([C@@H](C)CO)C(=O)Cc2cc(NC(=O)Cc3cn(C)c4ccccc34)ccc2O[C@H]1CN(C)C(=O)Nc1cccc2ccccc12,inactive
2,C[C@H]1CN([C@@H](C)CO)C(=O)Cc2cc(NS(=O)(=O)c3cccs3)ccc2O[C@@H]1CN(C)Cc1ccncc1,inactive
3,C[C@@H]1CN([C@@H](C)CO)C(=O)Cc2cc(NS(=O)(=O)c3cn(C)cn3)ccc2O[C@H]1CN(C)S(=O)(=O)c1ccc(F)cc1,inactive
4,CC(=O)N1CCO[C@H]2CCN(C(=O)c3cn(C)cn3)C[C@H]21,inactive
5,CC(C)(C)S(=O)N1Cc2cc(C(=O)NCc3ccc4c(c3)OCO4)nc(-c3cccc(C#CCC4CCCC4)c3)c2[C@@H]1CCO (stereo not given in full),inactive
6,O=C(Cc1ccncc1)NCC[C@H]1CC[C@H](NC(=O)C2CCOCC2)[C@H](CO)O1,inactive
7,C[C@@H]1CN([C@@H](C)CO)C(=O)Cc2cc(NS(=O)(=O)c3ccc(Cl)cc3)ccc2O[C@H]1CN(C)Cc1ccc(Oc2ccccc2)cc1,active
8,COc1ccc(NC(=O)Nc2cccc3c2O[C@@H](CN(C)Cc2ccc(-c4ccccc4)cc2)[C@H](C)CN([C@@H](C)CO)C3=O)cc1,inactive
9,C[C@H](CO)N1C[C@H](C)[C@@H](CN(C)S(=O)(=O)c2cccs2)Oc2c(NS(=O)(=O)c3cn(C)cn3)cccc2C1=O,inactive
10,COc1ccc(NC(=O)N(C)C[C@@H]2OCCCC[C@H](C)Oc3ccc(NC(=O)Nc4ccc(C(F)(F)F)cc4)cc3C(=O)N([C@H](C)CO)C[C@@H]2C)cc1,inactive
11,COc1ccc(NC(=O)Nc2ccc3c(c2)C(=O)N([C@H](C)CO)C[C@@H](C)[C@@H](CN(C)Cc2ccc(Cl)c(Cl)c2)O3)cc1,inactive
12,C[C@@H]1CN([C@H](C)CO)C(=O)c2cc(NC(=O)Nc3ccc(C(F)(F)F)cc3)ccc2O[C@@H](C)CCCCO[C@@H]1CN(C)Cc1ccncc1,active
13,COc1cc(C=CC(=O)O)cc(OC)c1OC,inactive
14,COc1ccc2c3c(ccc2c1)-c1[nH]c2ccccc2c1CC3,inactive
15,C[C@@H]1CN([C@@H](C)CO)C(=O)c2cc(NC(=O)CCCCCC(=O)Nc3ccccc3N)ccc2O[C@@H]1CN(C)Cc1ccc(-c2ccccc2)cc1,inactive
16,C[C@H]1CN([C@@H](C)CO)C(=O)Cc2cc(NC(=O)Nc3ccc(C(F)(F)F)cc3)ccc2O[C@@H]1CN(C)Cc1ccc(Cl)c(Cl)c1,inactive
17,C[C@@H]1CCCCO[C@H](CN(C)Cc2ccc(C(F)(F)F)cc2)[C@H](C)CN([C@H](C)CO)C(=O)c2cc(NC(=O)NC3CCCCC3)ccc2O1,active
18,Cc1ccc(S(=O)(=O)Nc2ccc3c(c2)C(=O)N([C@H](C)CO)C[C@@H](C)[C@@H](CN(C)Cc2ccc(Cl)c(Cl)c2)O3)cc1,active
19,CC12CCC3c4ccc(O)cc4CCC3C1CCC2O (stereo not given),inactive
20,CCS(=O)(=O)N1CC[C@H]2[C@H](CC1)S(=O)(=O)CCN2C(=O)c1ccccc1,inactive
21,Cc1noc(C)c1NC(=O)Nc1ccc2c(c1)C(=O)N([C@@H](C)CO)C[C@H](C)[C@H](CN(C)Cc1ccc3c(c1)OCO3)OCCCC[C@H](C)O2,inactive
22,O=C(C[C@@H]1CC[C@H]2[C@@H](COC[C@@H](O)CN2C(=O)c2ccc3c(c2)OCO3)O1)NCCN1CCCCC1,inactive
23,O=C(C[C@H]1C[C@@H]2c3cc(NS(=O)(=O)c4ccc(F)cc4)ccc3O[C@@H]2[C@H](CO)O1)NCc1cccnc1,inactive
24,C[C@H](CO)N1C[C@H](C)[C@H](CN(C)S(C)(=O)=O)Oc2ccc(NC(=O)Nc3ccc(C(F)(F)F)cc3)cc2CC1=O,inactive
25,C[C@@H]1CN([C@@H](C)CO)C(=O)c2cccc(NS(=O)(=O)c3cn(C)cn3)c2O[C@H]1CN(C)S(=O)(=O)c1ccc(Cl)cc1,inactive

row,Compound,cytotoxicity call
1,C[C@@H]1CN([C@H](C)CO)C(=O)c2cc(NS(=O)(=O)c3ccc(F)cc3)ccc2O[C@@H]1CN(C)Cc1ccc(-c2ccccc2)cc1,active
2,CCOC(=O)c1c(CN2CCN(c3ccc(C)cc3)CC2)n(-c2ccccc2)c2cc(Br)c(OC)cc12,inactive
3,C[C@@H]1CN([C@H](C)CO)C(=O)c2cc(NC(=O)NC3CCCCC3)ccc2O[C@@H](C)CCCCO[C@H]1CN(C)Cc1ccc(C(F)(F)F)cc1,inactive
4,O=C(Nc1cc(Cl)ccc1Cl)c1cc(Cl)ccc1NS(=O)(=O)c1ccc(Cl)c([N+](=O)[O-])c1,inactive
5,COc1ccc(C(=O)CO)cc1,inactive
6,CN(C)C(=O)C[C@H]1CC[C@@H](NC(=O)C2CCOCC2)[C@H](CO)O1,inactive
7,C=CCNC(=O)[C@@H]1[C@H]2C(=O)O[C@H](c3ccccc3)[C@H](c3ccccc3)N2[C@H](c2ccccc2OCCO)[C@@]12C(=O)Nc1ccc(C#Cc3ccc(OC)cc3)cc12,inactive
8,CN1C(=O)c2cc(NC(=O)c3cccs3)ccc2OC[C@H]2O[C@@H](CC(=O)NCC(F)(F)F)CC[C@H]21,inactive
9,CN1CCN(C(=O)C[C@@H]2CC[C@@H]3[C@H](COC[C@@H](O)CN3Cc3ccc4c(c3)OCO4)O2)CC1,inactive
10,CCN1CCC[C@@H]1CN1CNC(=S)NC1,inactive
11,C[C@H]1CN([C@@H](C)CO)C(=O)CCCn2nncc2CO[C@H]1CN(C)C(=O)c1cc(-c2ccccc2)on1,inactive
12,CC(C)CC#Cc1cnc2c(c1)C(=O)N([C@@H](C)CO)C[C@@H](C)[C@@H](CN(C)S(=O)(=O)c1cn(C)cn1)O2,inactive
13,C[C@@H]1CN([C@H](C)CO)C(=O)c2cccc(NC(=O)c3ccc(-c4nccs4)cc3)c2O[C@H]1CN(C)Cc1ccccc1,inactive
14,C[C@@H]1CCCCO[C@H](CN(C)C(=O)Nc2ccc(C(F)(F)F)cc2)[C@@H](C)CN([C@@H](C)CO)C(=O)c2cc(NC(=O)CCC(F)(F)F)ccc2O1,inactive
15,CC(C)NC(=O)N(C)C[C@@H]1Oc2ccc(NS(=O)(=O)c3cccs3)cc2C(=O)N([C@H](C)CO)C[C@@H]1C,inactive
16,C[C@@H]1CN([C@H](C)CO)C(=O)c2cccc(NS(=O)(=O)c3ccccc3)c2O[C@@H]1CN(C)CC1CC1,inactive
17,COc1ccc(CN(C)C[C@H]2Oc3c(NC(=O)c4ccc(-c5nccs5)cc4)cccc3C(=O)N([C@H](C)CO)C[C@@H]2C)cc1,inactive
18,C[C@@H]1CN([C@@H](C)CO)C(=O)Cc2cc(NC(=O)Nc3ccc(F)cc3)ccc2O[C@@H]1CN(C)S(C)(=O)=O,inactive
19,O=C(O)c1cc2sccc2s1,inactive
20,C[C@@H]1CCCCO[C@@H](CN(C)Cc2ccc(Cl)c(Cl)c2)[C@@H](C)CN([C@H](C)CO)C(=O)c2cc(NS(=O)(=O)c3ccc(Cl)cc3)ccc2O1,inactive
21,C[C@H]1CCCCO[C@@H](CN(C)Cc2ccccc2)[C@@H](C)CN([C@@H](C)CO)C(=O)c2cc(NC(=O)Nc3ccc(F)cc3)ccc2O1,active
22,Cc1noc(C)c1S(=O)(=O)N(C)C[C@H]1OCCCC[C@H](C)Oc2ccc(NS(=O)(=O)c3cn(C)cn3)cc2C(=O)N([C@H](C)CO)C[C@@H]1C,inactive
23,O=C(C[C@@H]1C[C@H]2c3cc(NC(=O)C4CCOCC4)ccc3O[C@H]2[C@H](CO)O1)NCc1ccc2c(c1)OCO2,inactive
24,Cc1ccc(C(=O)N(CCCN)[C@@H](c2oc3cc(Cl)ccc3c(=O)c2Cc2ccccc2)C(C)C)cc1,active
25,CC(C)=C[C@H]1[C@@H](c2nc3cc(Br)ccc3o2)C1(C)C,inactive

row,Compound,cytotoxicity call
1,C[C@@H]1CN([C@H](C)CO)C(=O)c2cc(C#Cc3ccccn3)cnc2O[C@@H]1CN(C)C(=O)CCN1CCCCC1,inactive
2,C[C@H]1CCCCO[C@H](CN(C)C(=O)Nc2cccc3ccccc23)[C@@H](C)CN([C@@H](C)CO)C(=O)c2cc(NC(=O)c3ccncc3)ccc2O1,inactive
3,C[C@H]1CCCCO[C@H](CN(C)C(=O)Nc2cccc3ccccc23)[C@@H](C)CN([C@@H](C)CO)C(=O)c2cc(NS(=O)(=O)c3cn(C)cn3)ccc2O1,inactive
4,C[C@H]1CN([C@@H](C)CO)C(=O)c2cc(NS(=O)(=O)c3ccc(Cl)cc3)ccc2O[C@H]1CN(C)Cc1ccc(Oc2ccccc2)cc1,active
5,C[C@@H]1CN([C@H](C)CO)C(=O)CCCn2nncc2CO[C@H]1CN(C)Cc1cccc2c1OCCCO2,inactive
6,C[C@H](CO)N1C[C@H](C)[C@@H](CN(C)C(=O)C2CCCCC2)OCCCC[C@H](C)Oc2ccc(NS(=O)(=O)c3ccc(Cl)cc3)cc2C1=O,inactive
7,C[C@H]1CN([C@@H](C)CO)C(=O)Cc2cc(NC(=O)Nc3cccc4ccccc34)ccc2O[C@@H]1CN(C)C(=O)Nc1ccc(C(F)(F)F)cc1,inactive
8,Cc1noc(C)c1S(=O)(=O)Nc1ccc2c(c1)C(=O)N([C@@H](C)CO)C[C@@H](C)[C@@H](CN(C)Cc1ccc(C(F)(F)F)cc1)OCCCC[C@@H](C)O2,inactive
9,COc1ccc(-c2cnc3c(c2)C(=O)N([C@H](C)CO)C[C@H](C)[C@H](CN(C)C(=O)Cc2ccncc2)O3)cc1,inactive
10,COc1ccc(NC(=O)N(C)C[C@@H]2Oc3c(NS(C)(=O)=O)cccc3C(=O)N([C@@H](C)CO)C[C@H]2C)cc1,inactive
11,C[C@@H]1CN([C@@H](C)CO)C(=O)Cc2cc(NC(=O)Nc3ccc(C(F)(F)F)cc3)ccc2O[C@@H]1CN(C)Cc1ccc(-c2ccccc2)cc1,active
12,C[C@@H]1CCCCO[C@@H](CN(C)CC2CCCCC2)[C@H](C)CN([C@H](C)CO)C(=O)c2cc(NC(=O)Nc3cccc4ccccc34)ccc2O1,active
13,Cn1cc(S(=O)(=O)N2CCN(c3ccc(F)cc3)CC2)c(=O)n(C)c1=O,inactive
14,C[C@@H]1CN([C@@H](C)CO)C(=O)c2cc(NC(=O)NC3CCCCC3)ccc2O[C@@H](C)CCCCO[C@@H]1CN(C)Cc1ccccc1,inactive
15,C[C@@H]1CN([C@H](C)CO)C(=O)Cc2cc(NC(=O)CCCCCC(=O)Nc3ccccc3N)ccc2O[C@@H]1CN(C)Cc1ccc(-c2ccccc2)cc1,active
16,C[C@H]1CN([C@@H](C)CO)C(=O)c2cc(NC(=O)Nc3ccc(F)cc3)ccc2O[C@H]1CN(C)Cc1ccc(C(F)(F)F)cc1,inactive
17,CCc1ccc(NC(=S)Nc2ccccc2C(C)C)cc1,inactive
18,C[C@@H]1CN([C@H](C)CO)C(=O)Cc2cc(NS(=O)(=O)c3ccc(Cl)cc3)ccc2O[C@H]1CN(C)Cc1ccc(-c2ccccc2)cc1,active
19,CSCC[C@H](NC(=O)[C@H](Cc1ccc(OS(=O)(=O)O)cc1)NC(=O)[C@@H](N)CC(=O)O)C(=O)NCC(=O)N[C@@H](Cc1c[nH]c2ccccc12)C(=O)N[C@@H](CCSC)C(=O)N[C@@H](CC(=O)O)C(=O)N[C@@H](Cc1ccccc1)C(N)=O,active
20,C[C@H](CO)N1C[C@H](C)[C@H](CN(C)C(=O)Nc2ccc(C(F)(F)F)cc2)Oc2c(NC(=O)Nc3ccc(C(F)(F)F)cc3)cccc2C1=O,active
21,CC[N+](CC)(CC)CCOc1ccc(/C=C/c2ccccc2)cc1,inactive
22,C[C@H](CO)N1C[C@H](C)[C@H](CN(C)S(=O)(=O)c2ccc(F)cc2)Oc2ccc(NC(=O)Nc3ccc(C(F)(F)F)cc3)cc2C1=O,active
23,COc1ccc(NC(=O)Nc2ccc3c(c2)CC(=O)N([C@H](C)CO)C[C@H](C)[C@@H](CN(C)Cc2ccc(C(F)(F)F)cc2)O3)cc1,inactive
